# Source: PubChem
# HSF1 activator = increases HSF-1 driven luciferase reporter signal; activation, % at 9 µM; 300,000 compounds, 1.7% hits; AID 504408; NIH3T3-HGL HSF-1 luciferase reporter, MG132, 8 h; 100% = twice DMSO control signal;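 active = mean replicate activation of at least 50% with a set share of replicates each reaching 50%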;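 note: 0% = median of the neutral control wells and 100% = twice that signal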
# esBAF inh = inhibitors of esBAF chromatin remodeling in mouse ES cells; 350,000 compounds, 2% hits; Bmi1-luciferase knock-in reporter, 24 h; 100% = twice the neutral-well signal; reporter increase, % at 12.5 µM; in the data active = activation above about 40%;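 note: 0% = median of the plate's neutral control wells and 100% = double that signal; a rise in the Bmi1 reporter signal indicates esBAF inhibition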
# HSF1 inh = HSF1 inhibition | NIH3T3-HGL HSE-luciferase, MG132-induced, luminescence 8 h; active compounds read low | activity change, negative = inhibition, % at 7.5 µM (by protocol) | 300,000 compounds, 0.77% hits;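 active = more than half of replicate wells show activity change below -50%, luminescence cut by over half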;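 note: luciferase reports HSF-1 transcriptional activity via heat shock element; 0% = median of DMSO wells and -100% = zero luminescence signal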
# Vif imaging = inhibitors of HIV Vif; 340,000 compounds, 0.35% hits; HEK293T cells, Vif self-association by quenched fluorescence, imaging, 24 h; inhibition, % at 7.49 µM; in the data active = inhibition above about 50%, passing the limit was not always enough
# An asterisk follows results filed as active; ? = inconclusive; · = not tested or not shown. Hits are enriched below; roughly 3.4% of the tested compounds scored in any of these assays.
SMILES,HSF1 activator,esBAF inh,HSF1 inh,Vif imaging
C[C@H](CO)N1C[C@H](C)[C@@H](CN(C)C(=O)C2CCCCC2)Oc2cc(-c3ccncc3)ccc2S1(=O)=O,·,-3,·,·
C[C@@H]1CN([C@@H](C)CO)C(=O)c2cc(C#CC(C)(C)O)cnc2O[C@H]1CN(C)Cc1cncnc1,·,5,·,·
C=CCSc1n[nH]c(-c2cccs2)n1,15,18,2,7
COc1cccc(C(=O)OCC(=O)Nc2sc3c(c2C(N)=O)CCC3)c1O,·,7,·,-8
CC(C)c1ccc(S(=O)(=O)c2cn(Cc3ccc(F)cc3)c3cc4c(cc3c2=O)OCO4)cc1,-31,·,-16,·
O=C(C[C@H]1C[C@H]2c3cc(NC(=O)Cc4ccncc4)ccc3O[C@H]2[C@@H](CO)O1)NCc1ccccc1,·,2,·,·
COc1cccc(-c2cc(C(=O)NCc3ccco3)no2)c1,61*,45*,28,5
c1csc(CSc2nc3ccccc3s2)c1,56*,·,31,1
COc1ccc(CCC(=O)Nc2nc3ccccc3[nH]2)cc1,19,46*,4,-4
Cc1ccc(S(=O)(=O)Nc2ccc3c(c2)C(=O)N([C@@H](C)CO)C[C@@H](C)[C@@H](CN(C)C(=O)C2CCCCC2)OCCCC[C@@H](C)O3)cc1,·,8,·,·
CCOC(=O)c1c(C)[nH]c(-c2csc(N)n2)c1C,·,·,·,112*
CC(C)Oc1cccc(C(=O)NC(=S)Nc2ccccc2)c1,-67,·,-61*,-3
CCOc1ccc(-c2cc(C(=O)NCCCn3ccnc3)c3ccccc3n2)cc1,12,·,7,4
CCOC(=O)c1c(CN2CCC(C)CC2)n(C)c2cc(Br)c(OC)cc12,94*,·,59,12
COCCN1Cc2cccc(C(=O)Nc3ccc4c(c3)OCCO4)c2C1=O,-56,6,-52*,-6
C[C@H](CO)N1C[C@H](C)[C@H](CN(C)C(=O)Nc2cccc3ccccc23)Oc2ccc(NC(=O)Nc3ccc4c(c3)OCO4)cc2C1=O,·,0,·,·
O=C(CCn1c(=S)oc2ccccc21)N1CCCCC1,54*,·,4,0
CC1=NN(C(N)=S)C(=O)C1N=Nc1ccc(O)cc1 (configuration not stated),-4,23,-3,5
CCOC(=O)C1=C(C)NC2=C(C(=O)CCC2)C1c1cccs1 (configuration not stated),-16,-1,7,8
O=[N+]([O-])c1c(Nc2ccccn2)cc(Cl)c2nonc12,163*,·,98,-8
COc1cccc(C(=O)/C=C2\Sc3ccccc3N2C)c1,28,45*,17,-21
O=C(Nc1cccc(NC(=O)c2ccc([N+](=O)[O-])o2)c1)c1ccco1,93*,-3,66,0
Cn1nnnc1SCCNC/C=C/c1ccccc1,77*,-6,18,4
C/C(=N\Nc1cc(C)nc(-c2ccccc2O)n1)c1ccccc1,-39,9,-27,6
COc1ccccc1OCc1nc2ccccc2[nH]1,58*,12,30,0
SMILES,HSF1 activator,esBAF inh,HSF1 inh,Vif imaging
CO[C@H]1CN(C)C(=O)c2cc(NC(=O)Nc3cccc(F)c3)ccc2OC[C@H](C)NC[C@H]1C,·,-1,·,·
C[C@@H]1CN([C@H](C)CO)C(=O)c2cc(NC(=O)Nc3ccc(F)cc3)ccc2O[C@@H]1CN(C)S(=O)(=O)c1ccccc1,·,0,·,·
CCC(CO)Oc1cc(NCc2ccccc2)c2ncn(C(C)C)c2c1 (configuration not stated),·,60*,·,-1
CCOC(=O)Cc1ccc2sc(-c3ccccc3)nc2c1,92*,69*,53,-4
O=C(c1ccccc1)n1c2ccccc2c(=O)n1-c1ccccc1CCl,·,87*,·,2
Cc1cccc(C)c1-n1nnnc1SCSc1nnnn1-c1c(C)cccc1C,16,-6,4,-4
Clc1ccc(CCNc2nc3ccccc3n3nnnc23)cc1,51*,7,26,·
COCC#Cc1cnc2c(c1)C(=O)N([C@@H](C)CO)C[C@H](C)[C@@H](CN(C)C(=O)c1cccnc1)O2,·,5,·,·
CCC1(c2ccccc2)NC(=S)N(c2ccc(C)cc2)N1 (configuration not stated),44,45*,26,-2
CCN(CC)CCn1c2ccccc2c2nc3ccc([N+](=O)[O-])cc3cc21,121*,·,89,-1
CCC(=O)Nc1ccc2c(c1)Cc1cc([N+](=O)[O-])ccc1-2,·,81*,·,3
CO[C@H]1CC[C@@H]2CCOc3ccc(C#N)cc3C(=O)N(C)C[C@@H](OC)[C@@H](C)C(=O)N(C)C[C@H]1O2,·,3,·,·
CCOc1ccc(NC(=O)c2csc3c2CCCC3)cc1,?,78*,27,-9
Cc1noc(C)c1NC(=O)N(C)C[C@H]1Oc2ccc(NC(=O)NC(C)C)cc2C(=O)N([C@@H](C)CO)C[C@H]1C,·,-5,·,·
Cc1cc(C)c(C#N)c(SCc2nnc(-c3ccccc3)o2)n1,-88,-65,-85*,0
Nc1cnn(Cc2ccccc2F)c1,25,·,16,-3
COc1ccc(OC)c(S(=O)(=O)N2Cc3ccccc3CC2C(=O)Nc2nccs2)c1 (configuration not stated),·,51*,·,-1
Cc1c(C#N)c(NC(=O)CCl)n(Cc2ccccc2)c1C,57*,-6,21,1
COc1cccc(NC(=O)COC(=O)c2ccco2)c1,0,2,5,0
Nc1nc(NCCc2ccccc2)nc(NCc2ccccc2)c1[N+](=O)[O-],-6,·,0,-5
O=S(=O)(Nc1cccnc1Cl)c1ccc(-c2ccccc2)cc1,9,-1,-9,15
CCC(=O)N1[C@H](CO)[C@@H]2c3ccccc3N(C(=O)NC(C)C)C[C@@H]21,·,-1,·,·
O=c1c2ccccc2oc2ccc(-c3ccc4[nH]ccc4c3)cc12,15,34,12,-4
Cc1cc(C)c(C#N)c(SCc2nnc(-c3ccccc3[N+](=O)[O-])o2)n1,36,23,20,-5
O=C(N/N=C/c1ccccc1OC(=O)c1ccc2c(c1)OCO2)c1cccc(F)c1,-8,·,6,22
SMILES,HSF1 activator,esBAF inh,HSF1 inh,Vif imaging
CC(=O)Nc1ccc(NC(=O)CSc2cn(CC(=O)N3CCOCC3)c3ccccc23)cc1,-76,-3,-69*,8
O=C(OCC(=O)C12CC3CC(CC(C3)C1)C2)c1ccc(O)cc1O,12,51*,19,-12
CC(C)Oc1ccc(CNC(=S)N/N=C/c2ccc([N+](=O)[O-])cc2)cc1,-74,9,-67*,1
Cc1ccc2nc(N/N=C/c3ccccc3F)nc(-c3ccccc3)c2c1,-12,·,-2,8
O=C(NCCSCc1ccco1)Nc1cccc(Cl)c1,60*,28,21,·
COc1ccc(Cn2nnnc2C(c2cc(OC)ccc2OC)N2CCC(C(N)=O)CC2)cc1 (configuration not stated),5,-2,-7,·
Cc1nnnn1/C(=C\c1ccccc1)C(=O)OCC(=O)NC1CCCCC1,78*,30,70,-10
Cc1ccc(C(=O)N/N=C/c2ccc(OC(=O)c3ccccc3Cl)cc2)cn1,37,14,18,58*
Cn1cnnc1SCC(=O)Nc1ccc2nc(SCc3cccc4ccccc34)sc2c1,15,·,3,·
O=C(Oc1ccc2ccc(O)cc2c1)c1ccccc1Cl,11,63*,22,-9
CN(c1nc(-c2ccccc2)cs1)C1CCS(=O)(=O)C1 (configuration not stated),1,75*,7,0
